From PubChem
A selection: hits, their analogues and other compounds. The true share with any hit is near 3.7%.
tim10-1 inh = inhibits growth of tim10-1 mutant yeast | S. cerevisiae tim10-1 ts strain growth, BacTiter-Glo, 24 h | inhibition, % at 20 µM | 330,000 compounds, 2.2% hits | AID 463190;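 active means inhibition of at least 40%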;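 further: mutant grown at 25 °C; 0% = DMSO wells with yeast and 100% = wells holding no yeast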
tim23-1 inh = tim23-1 yeast growth inhibition | 330,000 compounds, 1.3% hits | inhibition, % at 20 µM | S. cerevisiae tim23-1 growth, BacTiter-Glo luminescence, 24 h;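 active means growth inhibition of the mutant yeast at or above 50%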;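 further: temperature-sensitive mutant grown at 25 °C; plate controls were DMSO-treated mutant yeast for no effect and medium wells lacking yeast for full effect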
TIM10 inh = growth inhibitors of TIM10 yeast strain; S. cerevisiae TIM10 strain growth, BacTiter-Glo luminescence, 24 h; inhibition, % at 10 µM; 330,000 compounds, 1.4% hits;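 active means inhibition of 40% or more at the single tested concentration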;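 further: wild-type TIM10 isogenic control strain grown at permissive 25 °C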
PfHsp90 set2 = inhibits growth of yeast expressing Plasmodium falciparum Hsp90; S. cerevisiae expressing PfHsp90, BacTiter-Glo ATP, 48 h; yeast lacking PDR1 and PDR3 efflux regulators; inhibition, % at 9.4 µM; 310,000 compounds, 0.32% hits;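 active means every replicate shows inhibition above about 80%, whatever the replicate mean, limit read from the data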;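 further: 0% = DMSO neutral controls and 100% = 20 µM radicicol positive controls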
Rce1 inh = inhibitors of yeast Ras-converting enzyme; Q03530; yeast membranes, quenched prenylated peptide cleavage fluorescence; calls only; 290,000 compounds, 0.27% hits; AID 2563;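 active means fall in fluorescence gain of 50% or more versus controls, with final raw signal at or below 3038400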;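 further: plate controls were neutral control wells for no effect and wells lacking membranes for full effect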
Target sequence (Q03530 whole entry, looked up): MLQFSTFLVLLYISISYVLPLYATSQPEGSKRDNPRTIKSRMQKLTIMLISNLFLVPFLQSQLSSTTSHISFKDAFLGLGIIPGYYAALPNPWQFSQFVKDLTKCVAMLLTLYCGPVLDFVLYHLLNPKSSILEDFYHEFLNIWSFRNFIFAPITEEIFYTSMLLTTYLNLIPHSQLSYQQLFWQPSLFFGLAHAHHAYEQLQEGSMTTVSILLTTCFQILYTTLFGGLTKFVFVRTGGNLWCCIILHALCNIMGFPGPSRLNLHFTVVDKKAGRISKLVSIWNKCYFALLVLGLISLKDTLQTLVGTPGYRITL
tim10-1 conf = tim10-1 yeast growth inhibition, confirmed. shares compounds with tim10-1 inh. S. cerevisiae tim10-1 ts strain growth, BacTiter-Glo, 24 h. inhibition, % at 20 µM. 7,400 compounds, 56% hits. AID 463213;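 active means inhibition of yeast growth at or above a set limit in either of two repeat tests at 20 µM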;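 further: tim10-1 mutant grown at permissive 25 °C to find synthetic lethal compounds; 0% = DMSO yeast wells and 100% = medium wells without yeast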
tim10 confirm = TIM10 yeast growth inhibition, confirmed. shares compounds with TIM10 inh. S. cerevisiae tim10 strain growth, BacTiter-Glo luminescence, 24 h. inhibition, % at 10 µM. 4,600 compounds, 63% hits. AID 463215;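 active means inhibition of yeast growth at or above a set limit in either of two replicates at 10 µM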;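 further: this counterscreen used the strain with wild-type TIM10; 0% = yeast with DMSO and 100% = medium wells lacking yeast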
* marks the source's active call; other numbers are inactive results; i = inactive; / = no result given.

SMILES | tim10-1 inh | tim23-1 inh | TIM10 inh | PfHsp90 set2 | Rce1 inh | tim10-1 conf | tim10 confirm
O=C(c1ccccc1)C(C(=O)N1CCc2ccccc2C1)n1ccccc1=O (configuration not stated) | 21 | 19 | 24 | -8 | i | / | /
CC(C)COc1ccc(C(=O)Nc2ncn[nH]2)cc1 | -20 | 11 | 1 | 16 | i | / | /
Clc1ccccc1-c1nnc2sc(-c3ccc4c(c3)OCO4)nn12 | 16 | 23 | 12 | -9 | i | / | /
CCc1ccc2c(c1)C1(NN=C(c3cccc4ccccc34)S1)C(=O)N2 (configuration not stated) | 54* | 50 | 55* | -97 | i | 47* | 59*
CC(=O)Nc1ccc(SCC(=O)Nc2cc(C(C)(C)C)nn2-c2ccccc2)cc1 | 21 | 18 | 8 | 3 | / | / | /
CCCCNC(=S)Nc1ccc(SC(F)F)cc1 | 53* | 43 | 41* | -2 | i | 36* | 30*
COc1ccc(S(=O)(=O)n2nc(OC(C)=O)cc2N)cc1 | 8 | 9 | 14 | 33 | i | / | /
O=C(C#Cc1ccccc1)c1ccc([N+](=O)[O-])cc1 | 43* | -95 | 55* | 101* | i | 9 | -25
CC1CCC(N2CCNCC2)CC1 (configuration not stated) | -18 | -3 | -11 | 5 | i | / | /
CN(C)c1ccc(Nc2nc(N)c3ccccc3n2)cc1 | 55* | 43 | 44* | 60 | i | 50* | 36*
O=C(NC1=NCCS1)c1sc2cc(Cl)cc(Cl)c2c1Cl | 50* | 43 | 45* | 0 | i | 25 | 6
c1csc(-c2nc3c4ccccc4c4ccccc4c3[nH]2)c1 | 41* | 32 | 58* | / | i | 21 | 29
CC(C)(C)c1cc(C(=O)N/N=C/c2ccc(F)cc2)n(-c2ccccc2)n1 | 51* | 46 | 45* | 23 | i | 34* | 24
CC(C)(C)c1ccc(NC(=O)CON=C(N)c2ccccc2)cc1 | 19 | 24 | 4 | -2 | / | / | /
O=[N+]([O-])c1nn(-c2ccc3c(c2)OCCO3)n(O)c1=NC1CCCCC1 | 56* | 46 | 49* | / | i | 46* | 43*
COc1ccc(Nc2nc3ccccc3s2)cc1 | 27 | 25 | 4 | -18 | i | / | /
Cc1ccc(CNC(=O)/C(C#N)=C\c2ccc(N(C)C)cc2)cc1 | 45* | 20 | 45* | / | i | 29 | 17
COc1ccc(Br)cc1CNC(=O)CCNC(=O)Cn1ccc2ccccc2c1=O | 1 | -6 | 5 | -17 | i | / | /
Clc1ccc(CNc2nc(CN3CCOCC3)nc3scc(-c4ccccc4)c23)cc1 | 48* | 45 | 51* | 5 | i | 46* | -12
N#C/C(C(=O)Nc1ccc(Cl)cc1)=C(/S)Nc1ccccc1 | 69* | 17 | 45* | 73 | i | 60* | 56*
CCOC(=O)CNC(c1ccccc1)c1cc(Br)ccc1NC(=O)CCN1CCOCC1 (configuration not stated) | 45* | -13 | 55* | / | / | 40* | 40*
Cc1cccc2sc(N(CCN(C)C)C(=O)c3cc(Cl)sc3Cl)nc12 | 24 | 13 | 5 | -9 | i | / | /
COc1ccc(CN2[C@@H](CC(C)=O)c3ccc(/C=C/C(C)=O)cc3S2(=O)=O)cc1 | 55* | 48 | 55* | / | i | 51* | 55*
COc1cccc(N2C(=O)c3ccncc3C2=O)c1 | 15 | -8 | -18 | 20 | i | / | /
CC(C)COC(=O)c1ccc2c(c1O)C(=O)c1ccccc1C2=O | 58* | 49 | 47* | -66 | i | 42* | 40*
SMILES | tim10-1 inh | tim23-1 inh | TIM10 inh | PfHsp90 set2 | Rce1 inh | tim10-1 conf | tim10 confirm
Cc1ccc(NC(=O)CN2CCCN(S(=O)(=O)c3ccc(Br)s3)CC2)cc1 | 44* | 37 | 42* | 18 | i | 32* | 29
Cc1nc(Nc2ccc(Cl)c(Cl)c2)sc1C(=O)Nc1ccccc1 | 59* | 36 | 53* | -33 | i | 32* | 69*
CCOC(=O)C(C(=O)OCC)C(Nc1cccc(Br)c1)c1ccccc1 (configuration not stated) | 55* | 42 | 53* | 32 | / | 37* | 43*
CCCCCC1CC(CC(=O)Nc2nncs2)C(=O)O1 (configuration not stated) | 40 | 44 | 45* | 8 | i | 37* | 31*
O=C(NC(=S)Nc1ccccc1N1CCOCC1)c1cccc([N+](=O)[O-])c1 | 44* | 41 | 44* | -18 | i | 35* | 43*
COC(=O)/C=C1\OC(c2ccccc2)=CC1=O | 42* | 39 | 40* | / | i | 29 | 32*
CC(C)c1ccccc1NC(=S)NN(Cc1ccccc1)c1ccccc1 | 46* | 34 | 52* | 23 | i | 32* | 29*
C=CCOc1c(Cl)cc(CNCCCN2CCOCC2)cc1OC | -5 | -13 | -20 | 6 | / | / | /
O=C(O)c1ccc(CNCc2cccc(Oc3ccccc3)c2)cc1 | -11 | 3 | 11 | 5 | i | / | /
COC(=O)c1ccccc1NC(=S)N(Cc1ccc2c(c1)OCO2)Cc1cc2cccc(C)c2[nH]c1=O | 20 | 22 | 27 | -8 | i | / | /
O=C(Nc1nc2ccccc2s1)C1CC(=O)N(c2ccccc2)C1 (configuration not stated) | 21 | 11 | 18 | / | i | / | /
Cc1cc(NC(=O)c2cc3n(n2)C(C(F)(F)F)CC(c2ccc(Cl)c(Cl)c2)N3)no1 (configuration not stated) | 10 | 10 | -1 | 1 | i | / | /
COc1ccc(C2(CNS(=O)(=O)c3ccccc3)CCOCC2)cc1 | 3 | 15 | 2 | 29 | i | / | /
CC1CCCCN1CCCNc1ccc(C(CC(N)=O)NC(=O)Cc2ccc(Br)cc2)cc1[N+](=O)[O-] (configuration not stated) | -15 | -1 | -5 | 5 | i | / | /
Cc1cc(C)cc(OCC(=O)Nc2ccncc2)c1 | 6 | 10 | -8 | -6 | i | / | /
CCCCCCSc1cc(-c2nc3cc(C)ccn3c2NC2CCCCC2)ccc1OC | 14 | 18 | 18 | -15 | i | / | /
COc1cccc(/C=N/NC(=O)c2c(C)nc3ccc(Br)cn23)c1O | 41* | 11 | 45* | 7 | i | 19 | 61*
S=C(NCc1ccco1)Nc1cc(Cl)c(Cl)cc1Cl | 44* | 43 | 42* | -12 | i | 28 | -21
COc1ccc(S(=O)(=O)N2CCC3(CC2)OCCN3S(=O)(=O)c2ccc(OC)cc2)cc1 | -6 | 7 | 12 | / | i | / | /
COc1ccccc1-c1cccc([C@@H]2C[C@H]3[C@H](CON3C)CN2S(=O)(=O)c2ccccc2C)c1 | / | / | / | 16 | / | / | /
COc1c(S(=O)(=O)n2nc(C)cc2C)ccc(Cl)c1Cl | 49* | 38 | 44* | 28 | i | 44* | 42*
O=C(N/N=C/c1cccs1)c1cc(-c2ccc(Cl)s2)[nH]n1 | -8 | 20 | 7 | -7 | i | / | /
O=C(O)c1ccc2c(c1)C(=O)N(c1cccc(C(=O)/C=C/c3ccccc3)c1)C2=O | 4 | 11 | -5 | -11 | i | / | /
